Assay outcomes deposited in PubChem by several laboratories.
In the library only some 4.7% were active in any assay of this set; here they are far more common.
tim10-1 inh: growth inhibitors of tim10-1 mutant yeast, primary screen, luminescence, uHTS | S. cerevisiae tim10-1 ts strain growth, BacTiter-Glo, 24 h | 330,000 compounds, 2.2% hits | inhibition, % at 20 µM;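 active = inhibition of at least 40%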;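 note: mutant grown at 25 °C; 0% = DMSO wells with yeast and 100% = wells holding no yeast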
PfHsp90 yeast 2: growth inhibition of PfHsp90-expressing yeast, primary screen, antimalarial PfHsp90 inhibitor project, S. cerevisiae, BacTiter-Glo luminescence, single point, set 2; AID 504621, 2011; 310,000 compounds, 0.32% hits; BacTiter-Glo ATP, 48 h; yeast lacking PDR1 and PDR3 efflux regulators; inhibition, % at 9.4 µM;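 active = every replicate shows inhibition above about 80%, whatever the replicate mean, limit read from the data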;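 note: 0% = DMSO neutral controls and 100% = 20 µM radicicol positive controls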
tim23-1 inh: growth inhibitors of tim23-1 mutant yeast, primary screen, luminescence, uHTS; S. cerevisiae tim23-1 growth, BacTiter-Glo luminescence, 24 h; inhibition, % at 20 µM; 330,000 compounds, 1.3% hits; AID 463212, 2010;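 active = growth inhibition of the mutant yeast at or above 50%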;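 note: temperature-sensitive mutant grown at 25 °C; plate controls were DMSO-treated mutant yeast for no effect and medium wells lacking yeast for full effect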
EBI2 antag: EBI2 receptor antagonists, beta-arrestin recruitment, primary screen, cell-based, luminescence, 7a,25-OHC stimulation, uHTS. G-protein coupled receptor 183 (Homo sapiens), P32249. 7a,25-OHC stimulated. inhibition, % at 5 µM. 360,000 compounds, 0.81% hits. AID 651636, 2012; in the data active = inhibition above about 38%;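 note: enzyme fragment complementation signal reports receptor beta-arrestin coupling in cells; 0% = agonist plus DMSO wells and 100% = wells without agonist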
Target sequence (P32249 whole entry, looked up, the tested form may be a part): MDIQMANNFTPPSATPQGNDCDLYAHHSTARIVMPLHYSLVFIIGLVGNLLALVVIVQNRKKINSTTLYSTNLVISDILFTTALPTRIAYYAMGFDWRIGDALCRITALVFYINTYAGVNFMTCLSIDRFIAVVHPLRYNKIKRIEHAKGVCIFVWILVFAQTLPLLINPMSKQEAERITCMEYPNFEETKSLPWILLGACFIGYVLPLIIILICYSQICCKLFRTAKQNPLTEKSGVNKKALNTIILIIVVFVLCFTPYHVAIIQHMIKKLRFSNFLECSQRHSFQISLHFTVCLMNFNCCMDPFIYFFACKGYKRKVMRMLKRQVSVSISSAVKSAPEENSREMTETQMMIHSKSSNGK
SKKanGAS inh: S. pyogenes SKKanGAS growth inhibitors in kanamycin, primary screen, streptokinase expression inhibitor project, SKKanGAS strain, BacTiter-Glo luminescence; 6 h; 300,000 compounds, 1.3% hits; inhibition, % at 7.5 µM;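 active = mean replicate score, as percent of positive control median, at least 50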;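 note: strain carries kanamycin resistance gene driven by streptokinase promoter and grows in 40 µg/ml kanamycin; loss of luminescence reflects streptokinase promoter inhibition or plain growth inhibition; 0% = median of DMSO wells and 100% = positive control at its reference dose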
TIM10 inh: growth inhibitors of isogenic TIM10 control yeast, primary screen, counter-screen for tim10-1 yeast inhibitor project, luminescence, uHTS | S. cerevisiae TIM10 strain growth, BacTiter-Glo luminescence, 24 h | inhibition, % at 10 µM | 330,000 compounds, 1.4% hits;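 active = inhibition of 40% or more at the single tested concentration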;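 note: wild-type TIM10 isogenic control strain grown at permissive 25 °C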
tim10-1 conf: growth inhibitors of tim10-1 mutant yeast, confirmation, single concentration, luminescence, S. cerevisiae; S. cerevisiae tim10-1 ts strain growth, BacTiter-Glo, 24 h; 7,400 compounds, 56% hits; shares compounds with tim10-1 inh; AID 463213, 2010; inhibition, % at 20 µM;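 active = inhibition of yeast growth at or above a set limit in either of two repeat tests at 20 µM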;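 note: tim10-1 mutant grown at permissive 25 °C to find synthetic lethal compounds; 0% = DMSO yeast wells and 100% = medium wells without yeast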
TIM10 conf: growth inhibitors of wild-type TIM10 yeast, confirmation, counter-screen for tim10-1 synthetic lethality project, single concentration, luminescence, S. cerevisiae. shares compounds with TIM10 inh. AID 463215, 2010. 4,600 compounds, 63% hits. S. cerevisiae tim10 strain growth, BacTiter-Glo luminescence, 24 h. inhibition, % at 10 µM;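 active = inhibition of yeast growth at or above a set limit in either of two replicates at 10 µM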;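 note: this counterscreen used the strain with wild-type TIM10; 0% = yeast with DMSO and 100% = medium wells lacking yeast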
tim23-1 confirm: tim23-1 mutant yeast growth inhibitors, confirmation, luminescence, single concentration; S. cerevisiae tim23-1 growth, BacTiter-Glo luminescence, 24 h; inhibition, % at 20 µM; shares compounds with tim23-1 inh; 4,400 compounds, 83% hits;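 active = inhibition above about 39% in either of two replicate wells at 20 µM, limit read from the data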;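 note: temperature-sensitive tim23-1 mutant grown at 25 °C; 0% = DMSO wells with yeast and 100% = medium wells without yeast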
* = called active by the depositor; nt = not tested or not shown.

SMILES | tim10-1 inh | PfHsp90 yeast 2 | tim23-1 inh | EBI2 antag | SKKanGAS inh | TIM10 inh | tim10-1 conf | TIM10 conf | tim23-1 confirm
S=c1[nH]nc(-c2ccncc2)n1Cc1ccccc1 | 8.7 | -14.6 | 4.1 | 9.5 | 0.0 | 10.0 | nt | nt | nt
O=C(c1nnsc1S(=O)c1ccc(Cl)cc1)N1CCOCC1 (configuration not stated) | 60.5* | -31.1 | 57.4* | 26.6 | 36.0 | 33.3 | 42.4* | nt | 90.0*
O=C(Nc1nnc(S(=O)(=O)N2CCCCCC2)s1)c1ccccc1F | 47.2* | 0.5 | 56.0* | -3.1 | 12.7 | 30.8 | 31.9* | nt | 54.6*
O=c1ccc2cc3c(-c4ccccc4)coc3cc2o1 | 60.5* | -13.2 | 63.8* | 2.3 | 8.9 | 45.7* | 60.8* | 58.0* | 65.6*
C=CCNC(=O)/C(C#N)=C/c1ccccc1Cl | 50.5* | -25.0 | 85.1* | -34.0 | 4.5 | 66.0* | 63.5* | 74.2* | 80.5*
Oc1c(Br)cc(Br)cc1C=NCc1ccc(F)cc1 | 50.6* | 99.0* | 79.2* | -10.0 | 8.2 | 19.2 | 17.5 | nt | 85.2*
CCCCc1nc(SCC(=O)N2CCCCC2)c2c(=O)n(C)c(=O)n(C)c2n1 | -2.0 | nt | 26.0 | -2.2 | 3.2 | -27.4 | nt | nt | nt
Cc1cccc(CS(=O)(=O)c2nnc([C@H](Cc3ccccc3)NC(=O)OC(C)(C)C)o2)c1 | 68.9* | 111.9* | 55.1* | 20.0 | 78.8* | 54.0* | 50.6* | 51.8* | 60.5*
O=C1Nc2ccccc2N=C(c2ccc3c(c2)OCO3)C1N(C(=O)c1ccc2ccccc2c1)C1CC1 (configuration not stated) | nt | nt | nt | 12.1 | nt | nt | nt | nt | nt
O=C(/C=C/c1ccccc1[N+](=O)[O-])c1ccccc1Br | 62.6* | 103.5* | 79.9* | -20.3 | 2.7 | 63.7* | 72.8* | 69.7* | 78.8*
O=c1ccc2cccc([N+](=O)[O-])c2[nH]1 | nt | nt | nt | -9.0 | nt | nt | nt | nt | nt
O=C(CCN1C(=O)c2ccccc2C1=O)OCN1C(=O)c2ccccc2C1=O | 0.7 | -29.4 | 14.7 | 2.8 | -4.7 | 6.9 | nt | nt | nt
O=C(COC(=O)c1ccc([N+](=O)[O-])s1)NC(c1ccccc1)c1ccccc1 | 19.9 | -28.1 | 4.2 | -3.1 | 21.9 | 6.8 | nt | nt | nt
S=c1[nH]nc(C2CCCCC2)n1/N=C/c1ccc(Br)cc1 | 33.3 | -10.5 | 10.7 | 25.9 | 4.1 | 23.5 | nt | nt | nt
C=C(C)c1cccc(C(C)(C)NC(=O)Nc2ccc(OC)cc2)c1 | 8.1 | nt | 6.7 | -0.4 | 4.3 | 1.5 | nt | nt | nt
COc1ccc(CCCc2nnc(SCC(=O)N/N=C\c3ccc(O)c(OC)c3)o2)cc1C | 0.1 | 3.9 | -3.5 | 27.4 | -2.0 | -2.6 | nt | nt | nt
COC(=O)C1=C(C)N(Cc2ccco2)C(=O)/C1=C\c1ccc([N+](=O)[O-])cc1 | 62.4* | -6.9 | 63.8* | -6.8 | 19.1 | 65.5* | 77.4* | 73.7* | 57.4*
OC[C@@H]1CN(CCN2CCOCC2)C[C@H](n2cnc3c(NC4CCCC4)ncnc32)O1 | nt | nt | nt | -1.7 | nt | nt | nt | nt | nt
Cc1ccc(SCCNC(=S)Nc2ccc(C)c(C)c2)cc1 | 37.5 | -34.3 | 39.1 | 25.3 | 36.2 | 33.9 | nt | nt | nt
CCCCCCCCCC[N+](C)(C)CC/C=C1/c2ccccc2Sc2ccc(Cl)cc21 | 98.0* | 105.8* | 91.8* | -0.9 | 94.9* | 83.3* | 96.8* | 86.4* | 94.4*
COc1ccc2c(c1)CC/C2=N\OC(=O)c1ccccc1OC | 52.8* | 21.7 | 81.1* | 3.4 | -1.8 | 71.2* | 38.2* | 80.4* | 79.5*
Cc1ccc(-c2nc(N/N=C/c3cccnc3)c3ccccc3n2)cc1 | 75.8* | 16.9 | 84.3* | 6.8 | 15.3 | 66.2* | 73.9* | 59.0* | 85.2*
O=C(Nc1ccc(N2CCN(Cc3ccccc3F)CC2)cc1)c1ccccc1[N+](=O)[O-] | 3.4 | -15.9 | 11.1 | -5.6 | -2.0 | -8.1 | nt | nt | nt
Cc1ccccc1/C(N)=N/OC(=O)c1cccs1 | 61.4* | 26.9 | 67.7* | -8.5 | -3.5 | 70.0* | 50.4* | -11.4 | 48.2*
CCCCNC(=S)NC(=O)c1ccc([N+](=O)[O-])cc1 | 51.6* | nt | 53.4* | -14.8 | 0.9 | 27.4 | 30.1 | nt | 52.7*
SMILES | tim10-1 inh | PfHsp90 yeast 2 | tim23-1 inh | EBI2 antag | SKKanGAS inh | TIM10 inh | tim10-1 conf | TIM10 conf | tim23-1 confirm
Cc1ccc(C(C[N+](=O)[O-])c2c(C)[nH]n(-c3ccccc3)c2=O)cc1 (configuration not stated) | 41.9* | -3.6 | 74.6* | -1.8 | 0.4 | 29.1 | 25.4 | nt | 60.9*
CCOc1ccccc1C(=O)N/N=C/c1coc2ccc(Cl)cc2c1=O | 67.1* | 22.6 | 68.3* | 4.4 | nt | 70.7* | 53.8* | 21.6 | 68.9*
C/C(CC(=O)NCc1ccco1)=N\NC(=O)c1ccc([N+](=O)[O-])cc1Cl | -1.1 | -3.5 | 10.6 | -8.5 | 0.1 | 11.1 | nt | nt | nt
O=c1[nH]c2ccc([N+](=O)[O-])cc2nc1/C=C(\O)c1ccccc1 | -7.2 | 4.2 | -23.3 | 2.8 | 0.6 | -14.9 | nt | nt | nt
O=c1n(Cc2ccc(Cl)cc2)c2sc3c(c2c2ncnn12)CCCC3 | 43.6* | -26.8 | 68.3* | 2.8 | 31.6 | -1.9 | 27.0 | nt | 58.2*
CSc1nc2ccc(NS(=O)(=O)c3ccc(Cl)s3)cc2s1 | 43.8* | -56.7 | 58.5* | 3.7 | 10.0 | 47.5* | 32.4* | 43.8* | 78.2*
O=C(N=Nc1c(O)[nH]c2ccc(F)cc12)c1ccc(NS(=O)(=O)c2cccs2)cc1 | -0.4 | 13.3 | -2.0 | -6.1 | nt | -9.4 | nt | nt | nt
COc1ccc(N2CCN(C3CC(=O)NC3=O)CC2)cc1 (configuration not stated) | -1.3 | -8.4 | 11.1 | -9.4 | 15.0 | -5.3 | nt | nt | nt
COc1ccccc1C1CCN(c2ccc(CO)cc2[N+](=O)[O-])CC1 | 63.7* | -6.1 | 64.0* | -14.8 | -10.0 | 42.1* | 60.9* | 36.5* | 73.4*
O=S1(=O)C=C(Sc2nc3ccccc3s2)c2ccccc21 | 69.4* | nt | 66.1* | nt | -11.0 | 76.6* | 64.7* | 86.0* | 12.1
COc1ccc(C(=O)Oc2ccc(F)cc2C(=O)/C=C/c2ccc(OC)c(OC)c2)cc1 | 24.4 | -3.8 | 38.6 | 7.9 | 0.7 | 27.4 | nt | nt | nt
COCCn1c(SCC(=O)Nc2ccc(C(N)=O)cc2)nc2c([nH]c3ccccc32)c1=O | -8.4 | -6.4 | 3.0 | -2.6 | 0.0 | -15.8 | nt | nt | nt
